Compound activity (PubChem)
PLC-beta3 inh – human PLC-beta3 inhibitors, primary screen, biochemical, fluorescence | 1-phosphatidylinositol 4,5-bisphosphate phosphodiesterase beta-3 (Homo sapiens), Q01970 | inhibition, % at 12.2 µM | AID 720704, 2013 | Purified PLC-beta3, fluorogenic substrate | 370,000 compounds, 0.18% hits; in the data active = inhibition above about 11%
Target sequence (Q01970 whole entry, looked up): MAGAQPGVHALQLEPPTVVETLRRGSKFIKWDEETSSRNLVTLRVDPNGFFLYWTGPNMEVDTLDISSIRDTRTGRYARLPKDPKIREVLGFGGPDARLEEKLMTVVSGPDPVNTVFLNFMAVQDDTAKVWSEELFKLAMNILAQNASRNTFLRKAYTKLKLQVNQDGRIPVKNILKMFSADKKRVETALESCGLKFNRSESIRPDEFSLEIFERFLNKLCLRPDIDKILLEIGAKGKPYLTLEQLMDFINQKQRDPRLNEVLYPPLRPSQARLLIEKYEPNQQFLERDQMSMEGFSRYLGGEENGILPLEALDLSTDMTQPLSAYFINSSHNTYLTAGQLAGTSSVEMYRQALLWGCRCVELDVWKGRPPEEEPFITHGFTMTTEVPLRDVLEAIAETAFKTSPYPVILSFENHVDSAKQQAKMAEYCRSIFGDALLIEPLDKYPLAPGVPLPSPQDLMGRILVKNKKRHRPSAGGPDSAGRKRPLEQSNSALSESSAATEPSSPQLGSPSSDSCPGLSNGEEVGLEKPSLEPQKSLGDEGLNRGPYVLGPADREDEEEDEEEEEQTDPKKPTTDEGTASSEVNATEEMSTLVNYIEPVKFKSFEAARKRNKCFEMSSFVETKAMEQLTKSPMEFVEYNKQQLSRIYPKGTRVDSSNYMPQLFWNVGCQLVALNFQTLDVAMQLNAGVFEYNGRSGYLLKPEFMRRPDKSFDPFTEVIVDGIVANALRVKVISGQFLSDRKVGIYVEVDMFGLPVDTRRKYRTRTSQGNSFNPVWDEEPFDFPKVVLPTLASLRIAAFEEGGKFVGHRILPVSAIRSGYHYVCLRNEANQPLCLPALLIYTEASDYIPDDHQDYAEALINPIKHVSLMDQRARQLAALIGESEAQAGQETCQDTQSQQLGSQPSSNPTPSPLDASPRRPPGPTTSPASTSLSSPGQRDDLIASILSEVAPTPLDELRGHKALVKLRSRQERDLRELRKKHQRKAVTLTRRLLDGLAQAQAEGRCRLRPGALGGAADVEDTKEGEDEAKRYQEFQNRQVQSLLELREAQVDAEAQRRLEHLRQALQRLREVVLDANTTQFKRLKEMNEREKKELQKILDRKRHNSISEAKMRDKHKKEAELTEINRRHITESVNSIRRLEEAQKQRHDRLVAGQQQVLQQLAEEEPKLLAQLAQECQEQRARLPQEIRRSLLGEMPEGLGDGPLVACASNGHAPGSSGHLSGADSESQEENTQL
MsrA inh – bovine MsrA enzyme inhibitors, primary screen, biochemical, absorbance, HTS; Methionine sulfoxide reductase A (Bos taurus); purified bovine MsrA, absorbance read-out; inhibition, % at 15.5 µM; 360,000 compounds, 0.75% hits
bovine MsrA act – bovine MsrA enzyme activators, primary screen, biochemical, absorbance, HTS | 360,000 compounds, 0.3% hits | Methionine sulfoxide reductase A (Bos taurus) | activation, % at 10.6 µM | purified bovine MsrA, absorbance read-out | AID 602163, 2012; in the data active = activation above about 7.5%
PLCg1 inh – PLC-gamma1 enzyme inhibitors, primary screen, biochemical, fluorescence, purified enzyme. 1-phosphatidylinositol 4,5-bisphosphate phosphodiesterase gamma-1 (Homo sapiens), P19174. fluorogenic substrate. inhibition, % at 12.2 µM. 370,000 compounds, 0.84% hits; in the data active = inhibition above about 9.5%
MsrA inh confirm – bovine MsrA inhibitors, retest, confirmation, biochemical, absorbance, HTS; shares compounds with MsrA inh; purified bovine MsrA, absorbance read-out; 2,300 compounds, 41% hits; inhibition, % at 15.5 µM;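 also: coupled to thioredoxin reductase with NADPH and selenocystamine and DMSO as substrate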
A number is an active result; 0 = inactive; - = not tested or not shown. An excerpt weighted towards active compounds, which were near 1.9% of everything screened. Rule as the data show it, unless noted: active = inhibition above about 4.5%; inactive = the rest.

SMILES	PLC-beta3 inh	MsrA inh	bovine MsrA act	PLCg1 inh	MsrA inh confirm
COC(=O)C1=C(C)N(C)C(=NCc2ccccc2C(F)(F)F)NC1c1ccc(C(F)(F)F)cc1 (stereo unspecified)	0	0	-	0	-
CCOC(=O)Cn1cc(CN2C(C(=O)OC)CN(Cc3ccc(C)cc3)CCS2(=O)=O)nn1 (stereo unspecified)	0	-	-	0	-
CCOC(=O)/C(C#N)=C/Nc1cc(F)ccc1C	0	5.8	0	0	0
CCOC(=O)N(C)C[C@@H]1OCc2cn(nn2)CCCC(=O)N([C@H](C)CO)C[C@H]1C	0	0	-	0	-
CCOc1ccc(CCNC(=O)CS(=O)Cc2nc(-c3ccccc3Cl)oc2C)cc1OCC (stereo unspecified)	0	0	0	0	-
COC(=O)[C@]12C[C@H](CC(=O)NCCC(C)C)C(=O)N(Cc3ccccc3)C1=C[C@H](C(C)C)O[C@@H]2C1CC1	0	0	-	0	-
CCN=C1NC(c2ccccc2)C(C(=O)OC)=C(C)N1Cc1ccc(C(F)(F)F)cc1 (stereo unspecified)	0	0	-	0	-
Cc1cc(N2CCNC[C@H]2C)ccc1N1CCS(=O)(=O)CC1	0	0	-	0	-
Cc1ccnc(NS(=O)(=O)c2ccc(NC(=O)/C=C/c3cccs3)cc2)n1	0	5.9	0	0	0
COc1cc2c(cc1OC)C(c1ccc([N+](=O)[O-])cc1)NCC2 (stereo unspecified)	0	0	0	0	-
O=Cc1cn(-c2ccccc2)nc1-c1ccc2c(c1)OCCO2	0	17	0	0	12
O=C(CSc1ccccn1)N/N=C/C=C/c1ccccc1	0	4.9	0	0	0
NCCc1nnc(SCc2ccc(F)cc2)o1	0	0	0	0	-
COC(=O)[C@]12C[C@H](CC(=O)NCCCCc3ccccc3)C(=O)N(Cc3ccc(Cl)cc3Cl)C1=C[C@H](C(C)C)O[C@@H]2C1CC1	0	-	-	0	-
Cc1cccc(NC(=O)/C=C/c2cccs2)n1	0	5.0	0	0	0
Nc1nc(N2CCN(c3ccc(F)cc3)CC2)n[nH]1	0	0	0	0	-
CC(=O)c1ccc(Nc2ccc([N+](=O)[O-])c3nonc23)cc1	0	7.0	0	0	0
O=C1C=C(c2ccc(O)cc2)C[C@@H](c2ccc3c(c2)OCO3)C1	0	6.8	0	0	0
Cc1cccc(NC(=S)N2CCN(c3ccccn3)CC2)c1	0	0	0	0	-
O=C(CSc1nnc(-c2cnccn2)n1-c1ccccc1)Nc1ccc2cn[nH]c2c1	0	-	-	0	-
CC1(C)C(/C=C/C=C/C=C/C=C2\N(CCCCS(=O)(=O)O)c3ccc4ccccc4c3C2(C)C)=[N+](CCCCS(=O)(=O)[O-])c2ccc3ccccc3c21	-	-	0	-	-
Cc1ccc(N2C(=O)c3ccccc3C2C(=O)c2ccc(O)cc2O)cc1 (stereo unspecified)	0	6.2	0	0	6.0
Nc1ncnc2c1ncn2C1O[C@H](CO)[C@@H](O)[C@@H]1O (stereo partly specified)	0	0	0	0	-
C[C@@H]1CN([C@H](C)CO)C(=O)CCCn2nncc2CO[C@@H]1CN(C)C(=O)Nc1ccnc(N2CCOCC2)c1	0	0	0	0	-
Cc1ccc(C)c(Nc2nc3ccccc3n3cnnc23)c1	0	11	0	0	6.7
SMILES	PLC-beta3 inh	MsrA inh	bovine MsrA act	PLCg1 inh	MsrA inh confirm
Cc1ccc(-c2cc(NC(=O)Cc3c[nH]c4ccccc34)ccc2N(C)c2cccnc2)cc1	0	0	-	0	-
COc1ccc(C=NNC(=S)Nc2ccc(F)cc2)cc1OC	0	5.7	0	0	0
Cc1cc(N/N=C/c2ccc(O)cc2)nc(NS(=O)(=O)c2ccccc2)n1	0	4.9	0	0	5.3
CC(C)(C)OC(=O)/C=C/[C@@H](CCCCl)Sc1ccc(C(C)(C)C)cc1	0	-	-	0	-
Cc1ccc2c(c1)C(c1ccccc1)N(C(=O)c1ccccc1[N+](=O)[O-])CC(=O)N2 (stereo unspecified)	0	0	0	0	-
COc1ccc(C2C(C(=O)Nc3ccc(F)cc3)CCC(=O)N2c2ccc(OC)cc2)cc1 (stereo unspecified)	0	-	-	0	-
Cc1c(NC2=NC3(CCCCC3)Cc3ccccc32)c(=O)n(-c2ccccc2)n1C	0	0	0	0	-
Cc1ccc(/C=C/C(=O)OCC(=O)NC(C)c2ccccc2)o1 (stereo unspecified)	0	6.5	0	0	0
CNc1ncnc2c1ncn2[C@H]1CN(CCN2CCOCC2)C[C@@H](CO)O1	0	0	0	0	-
O=C1c2oc3ccccc3c(=O)c2C(c2cccc(O)c2)N1CCCN1CCOCC1 (stereo unspecified)	0	0	0	0	-
CC1=CC(=O)[C@@H](O)[C@@H](c2ccccc2Br)N1C	0	5.3	0	0	0
Cn1cc(/C=C2\SC(=O)NC2=S)c2ccccc21	0	22	0	0	7.0
COC(=O)[C@]12C[C@H](CC(=O)NCC3CCCCC3)C(=O)N(CCC3=CCCCC3)C1=C[C@H](COCc1ccccc1)O[C@@H]2C	0	0	-	0	-
CC(O)c1nc2ccccc2n1Cc1ccccc1 (stereo unspecified)	0	0	0	0	-
COc1cc(OC)c(OC)cc1/C=N/NC(=S)NCCN1CCOCC1	0	5.1	0	0	0
O=C1NCCN1C(=O)c1cccc(Cl)c1	0	11.6	0	0	9.9
Cc1ccc(C)c(OCC(=O)N/N=C\c2cccn2C)c1	0	5.1	0	0	0
O=C(NCCN1CCOCC1)c1c(Cl)cccc1Cl	0	0	0	0	-
CCOC(=O)[C@]12CCCCC/C=C\1N(Cc1ccc(OC)cc1)C(=O)[C@H]2CC(=O)NCCc1ccccc1OC	0	-	-	0	-
COCCNC(=S)N/N=C(\C)c1cc2ccccc2o1	0	8.2	0	0	5.2
O=C(COc1ccc(Br)cc1)N1CCN(c2ccc([N+](=O)[O-])c(N3CCCCC3)c2)CC1	0	0	0	0	-
Clc1cc2c(cc1/C=N/Nc1nc(N3CCOCC3)nc(N3CCOCC3)n1)OCO2	0	0	0	0	-
Cc1ccccc1Cn1cc(CN2[C@H](Cc3ccccc3)COc3cc(Br)ccc3S2(=O)=O)nn1	0	-	-	0	-
CCOC(=O)c1nnn(-c2nonc2-c2ccccc2)c1C	0	19	0	0	14
O=C(O)c1ccc(/C=C/c2ccc3cccc(O)c3n2)cc1	0	5.6	0	0	5.3
SMILES	PLC-beta3 inh	MsrA inh	bovine MsrA act	PLCg1 inh	MsrA inh confirm
Cc1ccc(Cl)cc1NC(=O)C[n+]1ccc(Cc2ccc([N+](=O)[O-])cc2)cc1	0	6.6	0	0	0
O=c1oc2ccccc2cc1-c1nc2ccccc2o1	0	5.2	0	0	0
O=C(c1cc(Br)c(Br)s1)N1CCc2ccccc2C1	0	0	0	0	-
COc1ccc(N(CCC#N)C(=O)/C(C#N)=C/c2cccs2)cc1	0	5.5	0	0	0
CNc1oc(/C=C/c2ccccc2)nc1C#N	0	4.8	0	0	4.6
C[C@@H]1CN([C@@H](C)CO)C(=O)CCCn2cc(nn2)CO[C@H]1CN(C)C(=O)Nc1ccc2c(c1)OCCO2	0	0	-	0	-
O=C1CS/C(=N/N=C/c2cccs2)N1	0	6.4	0	0	0
Cn1c(NCc2ccncc2)nc2cc(-c3ccsc3)sc2c1=O	0	0	0	0	-
COc1cc(N2CCCC2)ccc1C=O	0	6.8	0	0	0
Cn1cnnc1SCc1ccc(C(=O)N/N=C/c2cccs2)cc1	0	4.7	0	0	0
Cc1cc(/C=C2\SC(=S)N(C)C2=O)c(C)n1-c1cccc(O)c1	0	0	0	0	-
